About 4,100 (2.2%) of roughly 190,000 compounds were called active.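 Rule for the calls: active = thallium flux slope and its plate-corrected score both differing from the plate sample mean at a set confidence after two filtering rounds, in either direction; inactive = the rest.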 The list comes from a sample in which actives are over-represented; it also holds similar structures and randomly drawn compounds.
Target: Solute carrier family 12 member 5 (Homo sapiens) (UniProt Q9H2X9)
Experiment: modulation of human KCC2 ion transport – cell-based, HEK293 KCC2, FluoZin-2 fluorescence, MLSMR, primary screen (AID 1456);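 note: slope of fluorescence scaled to starting intensity during 10 to 20 s after thallium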
Details: KCC2 cells, thallium flux FluoZin-2 fluorescence; at 10 µM

Chain of Solute carrier family 12 member 5 (Homo sapiens) (Q9H2X9 whole entry, looked up): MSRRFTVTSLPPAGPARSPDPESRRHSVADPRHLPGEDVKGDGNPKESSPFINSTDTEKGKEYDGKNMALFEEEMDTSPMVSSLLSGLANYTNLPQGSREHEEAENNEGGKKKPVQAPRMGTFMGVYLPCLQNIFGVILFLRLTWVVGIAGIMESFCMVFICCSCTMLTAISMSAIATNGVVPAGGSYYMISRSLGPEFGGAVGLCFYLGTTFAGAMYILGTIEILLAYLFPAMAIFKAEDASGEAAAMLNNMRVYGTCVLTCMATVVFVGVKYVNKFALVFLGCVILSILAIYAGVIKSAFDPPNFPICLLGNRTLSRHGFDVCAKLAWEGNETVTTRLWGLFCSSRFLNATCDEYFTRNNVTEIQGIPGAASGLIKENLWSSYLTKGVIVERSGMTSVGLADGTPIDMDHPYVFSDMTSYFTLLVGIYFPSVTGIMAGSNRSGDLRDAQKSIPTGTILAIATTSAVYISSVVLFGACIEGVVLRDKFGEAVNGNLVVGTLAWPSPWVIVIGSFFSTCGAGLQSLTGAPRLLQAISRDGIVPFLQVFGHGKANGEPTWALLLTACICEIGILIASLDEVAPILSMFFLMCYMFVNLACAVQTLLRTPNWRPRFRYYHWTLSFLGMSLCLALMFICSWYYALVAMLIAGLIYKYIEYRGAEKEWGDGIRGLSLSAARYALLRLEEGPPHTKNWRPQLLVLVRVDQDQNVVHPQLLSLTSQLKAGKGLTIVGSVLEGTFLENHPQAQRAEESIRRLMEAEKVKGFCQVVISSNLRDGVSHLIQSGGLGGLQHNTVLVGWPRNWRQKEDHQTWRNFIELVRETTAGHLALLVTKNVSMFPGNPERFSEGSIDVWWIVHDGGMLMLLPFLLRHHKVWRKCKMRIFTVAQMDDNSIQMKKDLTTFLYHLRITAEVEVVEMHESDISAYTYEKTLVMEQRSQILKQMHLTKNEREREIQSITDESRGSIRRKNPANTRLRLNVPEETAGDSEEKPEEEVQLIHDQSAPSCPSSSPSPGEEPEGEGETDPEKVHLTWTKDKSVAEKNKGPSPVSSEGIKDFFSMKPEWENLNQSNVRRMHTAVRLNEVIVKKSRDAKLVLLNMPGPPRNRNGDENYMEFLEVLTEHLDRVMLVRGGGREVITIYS

B-score of Tl+ flux slope (higher = more flux/activation; lower = inhibition), active:
CCCc1cc(-c2n[nH]c(=S)n2Cc2ccccc2)cs1 4.54
Cc1ccccc1NC(=S)NNC(=O)c1cccc(Br)c1 11.3
CCOC(=O)c1c(C)[nH]c(C)c1C(=O)CSc1nc(N)cc(N)n1 6.26
CCCC(=O)N1c2ccccc2NC2=C(C(=O)CCC2)C1c1ccc(F)cc1 (centres undefined) 2.84
O=C(NC(Nc1nc2ccc([N+](=O)[O-])cc2s1)(C(F)(F)F)C(F)(F)F)c1ccccc1 18.8
COc1ccccc1N1CCN(C(=O)CSc2ncnc3c2cnn3-c2ccc(C)c(C)c2)CC1 5.99
O=c1[nH]c2ccccc2s1 10.2
O=C(Nc1nc2c(F)cc(F)cc2s1)C1COc2ccccc2O1 (centres undefined) 67.4
COc1cc(OC)cc(C(=O)NCCSCc2ccco2)c1 2.23
S=C(NN=C1CCN(Cc2ccccc2)CC1)NC1CCCCC1 -3.5
CCn1c(=S)[nH]c2sc3c(c2c1=O)CCCCC3 75.1
O=C(CSCc1ccccc1)N1CCc2ccccc21 -2.43
CCCc1ccc(OCC(=O)NNC(=S)NC(=O)c2ccco2)cc1 28.4
Cc1[nH]n(-c2ccccc2)c(=O)c1N=Nc1ccccc1C(=O)N1CCCCC1 5.68
COc1ccc(C(=O)NC2(C(F)(F)F)NC(=O)N(CCCc3ccccc3)C2=O)c(OC)c1OC (centres undefined) -3.82
O=c1c(-c2ccc3c(c2)OCCO3)c(C(F)(F)F)oc2cc(O)cc(O)c12 -2.89
Cc1ccc(/C=N/NC(=S)Nc2cccc(S(=O)(=O)N(C)C)c2)o1 11.8
Cc1ccccc1N/N=C/c1ccc(N2CCOCC2)cc1 3.06
COc1cccc(-c2nnc(NC(=O)c3ccc(S(=O)(=O)N(CC(C)C)CC(C)C)cc3)o2)c1 18.6
COc1ccc(-c2cn(-c3ccc(OC)cc3)c(=S)[nH]2)cc1 8.53

B-score of Tl+ flux slope (higher = more flux/activation; lower = inhibition), inactive:
COc1ccc(OCc2n[nH]c(=S)n2N)cc1 0.178
CCOc1cccc(/C=N/NC(=S)NCCN2CCOCC2)c1O -0.223
Cc1nnc(Nc2ccccc2F)s1 -0.881
CC(=O)c1sc(NC(=O)c2ccc(C)cc2)nc1C 0.0252
COc1cc(NC(=O)c2ccc(CNc3c(N4CCCC4)c(=O)c3=O)cc2)cc(OC)c1OC 0.127
Cc1cc2cc(CN(Cc3cccs3)Cc3nnnn3CC3CCCO3)c(=O)[nH]c2cc1C (centres undefined) -1.28
CC(C)N1C(=O)C2C(C(=O)NC3CCCCC3)C3C=CC2(O3)C1C(=O)NC1CCCC1 (centres undefined) -0.424
O=C(COc1ccccc1)N1CCc2ccccc2C1 0.0757
COc1cccc(Nc2nnc(SCC(=O)N3CC(=O)Nc4ccccc43)s2)c1 -0.459
CCC(C)[C@@H](C(=O)N1CCNCC1)n1cc(CCCCN)nn1 (some centres undefined) 0.0703
COC(=O)/C=C(\Oc1ccccc1)C1(O)CCCCC1 0.292
CCN(CC)CCCN=Cc1c(O)n(-c2ccc(C)cc2)c(=O)c2ccccc12 -0.624
O=C(Cn1cnc2ccccc2c1=O)Nc1cccc(S(=O)(=O)N2CCCCC2)c1 0.0725
S=C(NCc1ccc2c(c1)OCO2)NCc1ccco1 -0.178
CCn1c(=O)cc(OCC(=O)NCCCN2CCN(c3cccc(Cl)c3)CC2)c2ccccc21 -4.58
c1ccc2[nH]c(-c3nc4ccccc4[nH]3)nc2c1 0.179
Cc1c(NC(=O)CSc2nnnn2-c2ccc(C(=O)O)cc2)c(=O)n(-c2ccccc2)n1C 1.95
COc1ccc(/C=C/C(=O)c2ccc(OC)cc2O)cc1 -1.21
COc1cc(OC)c(OC)cc1/C=N/Nc1ncnc2c1[nH]c1ccc(C)cc12 -1.07
Cc1ccc(C(=O)Nc2nc(N)n(-c3ccccc3)n2)cc1 0.00295
Cc1nc2ccccc2n1CC(=O)N/N=C/c1cccnc1 0.307
O=C(CSc1nnc(SCc2ccc(F)cc2)s1)Nc1ccc(C(=O)O)cc1 -2.12
Cn1c(=O)cc(OCC(=O)N2CCN(c3ccccc3F)CC2)c2ccccc21 -0.0376
N#Cc1c(-c2cccs2)nc(SCC(=O)c2ccc(Br)cc2)[nH]c1=O -4.31
Cc1occc1C(=O)NNC(=S)NCC(C)C -0.168
NC(=S)Nc1c(Cl)cccc1Cl 0.0214
COc1ccccc1N1CCN(C(=O)CSc2nnc(-c3ccoc3C)o2)CC1 -1.44
CC1CCCC(C)N1CCCNC(=O)c1cc2c(=O)n(C)c3ccccc3c2n1C (centres undefined) -1.27
O=C(CCCN1C(=O)/C(=C/c2ccccc2)SC1=S)Nc1ccc(O)cc1 -0.0883
COCCNc1nc(-c2ccccc2)nc2c1oc1ccccc12 0.0873
O=C(NN1C(=O)C2CCCCC2C1=O)c1ccco1 (centres undefined) -1.74
C[C@@H](C(=O)N1CCNCC1)n1cc(CCC(=O)O)nn1 1.43
CC(C)Oc1ccc(CCC(=O)NNC(=S)NCc2ccccc2)cc1 -1.38
O=C(c1cn(-c2ccccc2)nc1-c1cc2ccccc2oc1=O)N1CCOCC1 -0.172
S=c1[nH]nc(-c2ccco2)n1/N=C/c1ccccc1 4.67
O=C(Nc1nnc(Cc2ccc(Cl)cc2)s1)c1ccncc1 -2.1
O=C(C1=C(O)C(=O)N(CCOCCO)C1c1ccccn1)c1cccs1 (centres undefined) 0.0733
C=CCC1(C#N)C(=S)NC(C)=C(C(=O)OCC)C1c1ccccc1 (centres undefined) -0.00243
CCNC(=O)CCc1nc(-c2ccc(C)cc2)no1 0.371
CCOCC(=O)Nc1ncc(S(=O)(=O)c2ccc([N+](=O)[O-])cc2)s1 -0.205
COc1cc2nc(Cl)nc(NCCO)c2cc1OC 0.407
Nc1nnnn1CC(=O)N/N=C/c1ccc(-c2cccc(Cl)c2)o1 -0.38
COc1ccccc1OCc1nc2ccccc2s1 -1.36
COc1ccc(Cn2c(O)c(/C=C3/C=CC=N3)c(=O)[nH]c2=O)cc1 -0.723
O=C(O)c1ccccc1C(=O)Nc1ccccc1[N+](=O)[O-] -0.0678
COc1ccc(OC)c2sc(NC(=O)C3COc4ccccc4O3)nc12 (centres undefined) -1.33
CCOC(=O)C1=C(C)NC(=O)N(C(C)=O)C1c1ccc(Cl)cc1 (centres undefined) -1.98
COc1cc([N+](=O)[O-])ccc1NC(=S)N1CCN(c2ccccn2)CC1 -1.11
Cc1ccc(S(=O)(=O)N(CC(=O)N2CCc3ccccc3C2)c2cccc(Cl)c2)cc1 -1.52
Cc1ccc(-c2cc(C(=O)N3CCc4ccccc4C3)no2)cc1 0.312
Cn1nc(C(F)(F)F)c(-c2ccc(F)cc2)c1NC(=O)CSCC(=O)O 0.439
Oc1oc(-c2ccccc2Br)nc1/C=N/c1ccccn1 1.39
Cc1cc([N+](=O)[O-])nn1Cc1ccc(F)cc1 -0.826
Clc1cccc(N=C2NN=C(c3ccc4c(c3)OCCO4)CS2)c1 1.95
CCc1nnc(NC(=O)CSc2nc3c(c(=O)n2-c2ccccc2OC)SCC3)s1 -2.34
Cc1ccc(C)c(SCc2nc3sc(C(=O)O)c(C)c3c(=O)[nH]2)c1 0.00809
Cc1cccc(NC(=O)c2ccc([N+](=O)[O-])o2)c1 -0.0536
COc1ccc(/C=C/C(=O)Nc2ccc(C)cc2)cc1S(=O)(=O)N1CCOCC1 0.752
COc1ccc(NCc2nnc(SCc3ccccc3)n2-c2ccc(OC)cc2)cc1 -2.95
Cc1ccc(NC(=S)NC(=O)c2ccc(-c3ccccc3)cc2)cc1 1.16
COc1ccc(CCNC(=O)CSc2nc3[nH]ncc3c(=O)n2-c2cccc(C(F)(F)F)c2)cc1OC 1.1
O=C(CNC(=O)c1ccc(-c2ccccc2)cc1)OCc1ccc(Cl)cc1 0.889
Cc1cc(Nc2ccc(Cl)cc2)nc(N2CCOCC2)n1 -1.05
O=C1C2C3C=CC(C3)C2C(=O)N1c1ccc(S(=O)(=O)Nc2nccs2)cc1 (centres undefined) 0.592
COc1ccccc1-n1cn[nH]c1=S 0.0347
COc1cccc(CNC(=O)c2n[nH]c3ccccc23)c1 -0.482
CC(O)c1nc2c(c(=O)n(C)c(=O)n2C)n1C (centres undefined) 0.852
O=C(Nc1nncs1)c1ccccc1NS(=O)(=O)c1cccs1 -1.71
COc1ccc(-c2nc(CS(=O)CC(=O)NCc3ccccn3)c(C)o2)cc1 (centres undefined) 1.46
CCCc1nc2c(c(=O)c3ccccc3n2C)c(=O)n1-c1cc(C)cc(C)c1 -2.43
COC(=O)C1=C(C)N=C2SC(C)C(=O)N2C1/C=C/c1ccccc1 (centres undefined) 0.122
COc1ccc(C2CC(c3ccc(Cl)cc3Cl)Nc3nc(N)nn32)cc1OC (centres undefined) 1.07
O=C(CCn1c(=S)[nH]c2ccccc2c1=O)NCCCN1CCCC1=O -0.0162
CSCCC(Nc1nc2ccccc2s1)C(=O)O (centres undefined) 0.0417
COc1cc(C=O)ccc1Oc1nnnn1-c1ccccc1 -0.736
CCOc1cccc(C(=O)Nc2nnc(-c3cccs3)s2)c1 -0.21
CCc1nc(NCCO)c(C#N)c2c1CCCC2 -0.68
O=c1c2ccccc2nc2n1C1(CCCCC1)Cc1ccccc1-2 -0.241
COc1ccc(N2C(=O)CNC2=S)cc1 0.069

— PubChem BioAssay AID1456 (Vanderbilt High Throughput Screening Facility, 2008)
